Drawing on PubChem BioAssay (NCI), this text covers growth for 14 molecules.

Some test systems named below: T-47D breast; BT-549 breast; MDA-MB-435 melanoma; SW-620 colon; MCF7 breast; HCT-116 colon; HCC-2998 colon; KM12 colon.
Common to all, as to assay: NCI-60 one-dose screen, 48 h (100 = growth as untreated, 0 = no growth, -100 = all killed)
What all share (settings): 10 µM

Each structure is given as a SMILES string. About 83,000 compounds went through this panel and 20% of them were active in at least one assay; those are over-represented in the sample as a whole.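 Treatment: one concentration, 48 hours, 96-well format. Scoring: percent growth, with anything below 10 considered active.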 A number with no mark means an inactive call. The source made the active and inactive calls.

For the molecule `CNC(=O)c1cn2c3c(c(N4CCN(C)CC4)c(F)cc3c1=O)OC[C@@H]2C`, the growth in the experiment on T-47D breast was 98.9%; in the experiment with BT-549 breast it was 104%; with MDA-MB-435 melanoma, 104%; in the experiment on SW-620 colon, 99.9%; with MCF7 breast, 95.8%; with HCT-116 colon, 104%. The values for the growth with HCC-2998 colon and with KM12 colon were 108% and 100%, respectively.

As for `O=C(Nc1ccc(F)cc1)c1cc2ccccc2cc1O`, the growth is 46.3% with T-47D breast; 72.4% with BT-549 breast; 86.3% in the experiment on MDA-MB-435 melanoma; 90.9% with SW-620 colon; 58.5% with MCF7 breast; 77.9% in the experiment with HCT-116 colon. Besides, the growth in the experiment with HCC-2998 colon is 104%; in the experiment with KM12 colon, 69.2%.

With `Nc1nc(Cn2c(-c3nonc3N)nc3ccccc32)nc(N2CCCCC2)n1`, the growth is 83% in the experiment on T-47D breast; 89% with BT-549 breast; 39.2% with MDA-MB-435 melanoma; 94.4% in the experiment with SW-620 colon; 83.5% in the experiment with MCF7 breast; 87.7% with HCT-116 colon. The growth in the experiment on HCC-2998 colon was 95.9%; in the experiment on KM12 colon it was 75.6%.

As to `Oc1cccc(-c2nc3sccn3c2-c2ccncn2)c1`, the growth was 108% in the experiment on T-47D breast; 110% with BT-549 breast; 46% in the experiment with MDA-MB-435 melanoma; 108% in the experiment with SW-620 colon; 76.7% in the experiment on MCF7 breast; 97.3% in the experiment with HCT-116 colon. Besides, the growth with HCC-2998 colon was 111%; in the experiment on KM12 colon it was 107%.

As to `N#Cc1c(-c2ccc(Cl)cc2)n(O)c2ccccc12`, the growth is 13.2% in the experiment with T-47D breast; 0.694% (active) in the experiment with BT-549 breast; 2.57% (active) with MDA-MB-435 melanoma; 15.3% with SW-620 colon; 17.5% in the experiment with MCF7 breast; 12.9% with HCT-116 colon. Also, the growth was 47.2% with HCC-2998 colon and 15.9% in the experiment with KM12 colon.

Turning to `COc1ccc2nc(-c3ccc(Cl)cc3)cc(-c3nnc(SC/C(=N\O)c4ccccc4)n3-c3ccccc3)c2c1`, the growth with T-47D breast is 63.5%; in the experiment with BT-549 breast, 90.8%; in the experiment on MDA-MB-435 melanoma, 83.1%; with SW-620 colon it was 90.5%; in the experiment on MCF7 breast, 69.3%; with HCT-116 colon it was 67.9%. Further, the growth is 115% in the experiment on HCC-2998 colon and 69.2% in the experiment with KM12 colon.

As for `CC[C@@H](C(=O)[C@@H](C)[C@@H](O)[C@H](C)[C@@H]1O[C@@H]([C@@H](CC)C(=O)O)CC[C@@H]1C)C1O[C@]2(C=CC(=O)[C@]3(CC[C@@](C)([C@H]4CC[C@](O)(CC)[C@H](C)O4)O3)O2)[C@H](C)C[C@@H]1C` (some centres not stated), the growth is 26.1% in the experiment with T-47D breast; 34.2% with BT-549 breast; 21% in the experiment with MDA-MB-435 melanoma; 35.2% in the experiment on SW-620 colon; 11.2% in the experiment with MCF7 breast; 32.6% with HCT-116 colon. Besides, the growth in the experiment with HCC-2998 colon is 36.1%; in the experiment on KM12 colon, 36%.

On to `Cc1cc(O)ccc1C1=NN(c2ccc(S(C)(=O)=O)cc2)C(=O)CC1`, for which the growth was 84.8% in the experiment on T-47D breast; 58.2% in the experiment with BT-549 breast; -8.25% (active) with MDA-MB-435 melanoma; 46.6% with SW-620 colon; 82.8% with MCF7 breast; 52.4% in the experiment on HCT-116 colon. Also, the growth in the experiment with HCC-2998 colon was 78.6%; with KM12 colon, 47.6%.

With `COc1ccc(-c2n[nH]nc2-c2cc(OC)c3c(c2OC)OCO3)cc1`, the growth in the experiment with T-47D breast is 27.9%; with BT-549 breast it was 16.8%; in the experiment with MDA-MB-435 melanoma it was -12.3% (active); in the experiment on SW-620 colon it was 19.4%; in the experiment on MCF7 breast it was 27.7%; with HCT-116 colon, 25.6%. Moreover, the growth in the experiment with HCC-2998 colon was 39.6%; with KM12 colon, 31.9%.

With `S=C(SSC(=S)N(c1ccccc1)c1ccccc1)N(c1ccccc1)c1ccccc1`, the growth in the experiment on T-47D breast is 97.3%; in the experiment on BT-549 breast, 109%; with MDA-MB-435 melanoma it was 104%; in the experiment on SW-620 colon, 108%; in the experiment with MCF7 breast it was 98.8%; in the experiment with HCT-116 colon it was 100%. The growth in the experiment with HCC-2998 colon is 101%; with KM12 colon, 98.1%.

Take `COc1cc2c(cc1NC(=O)C(F)(F)F)-c1ccc(NC(=O)C(F)(F)F)cc1C2`: the growth with T-47D breast was 83.8%; in the experiment with BT-549 breast, 98.7%; with MDA-MB-435 melanoma it was 99.6%; with SW-620 colon, 98.1%; with MCF7 breast, 94.2%; in the experiment on HCT-116 colon, 97.1%. Moreover, the growth is 105% with HCC-2998 colon and 97.3% with KM12 colon.

With `OC[C@H]1OC([S-])[C@H](O)[C@@H](O)[C@@H]1O.[Au+]` (some centres not stated), the growth was 85.5% with T-47D breast; 87.1% in the experiment with BT-549 breast; 83.3% with MDA-MB-435 melanoma; 101% in the experiment on SW-620 colon; 72.8% with MCF7 breast; 99% in the experiment with HCT-116 colon. Moreover, the figures for the growth in the experiment with HCC-2998 colon and in the experiment on KM12 colon were 112% and 114%, respectively.

As for `CCOC(=O)c1cc(C(=O)c2cc(OC)c(OC)c(OC)c2)n2c1ccc1c3cccnc3ccc12`, the growth in the experiment with T-47D breast is 50.7%; in the experiment on BT-549 breast, 68.9%; with MDA-MB-435 melanoma, 8.8% (active); in the experiment with SW-620 colon, 23.6%; in the experiment on MCF7 breast it was 28.8%; with HCT-116 colon it was 21.6%. In addition, the figures for the growth with HCC-2998 colon and with KM12 colon were 81.9% and 41.5%, respectively.

As for `O=C(CCCSc1nc(-c2ccc(Cl)cc2)cc(-c2ccc(Cl)cc2)n1)NO`, the growth in the experiment with T-47D breast is 24.6%; in the experiment with BT-549 breast, 31.9%; in the experiment with MDA-MB-435 melanoma, 24%; in the experiment with SW-620 colon, 23.9%; in the experiment on MCF7 breast it was 2.7% (active); in the experiment with HCT-116 colon, 11.5%. For the same molecule, the growth in the experiment with HCC-2998 colon is 7.09% (active); with KM12 colon it was 26.3%.
